# Bioassay records (PubChem BioAssay)
# hDAT+cocaine = modulates human dopamine transporter uptake under cocaine; B-score at 10 µM; 110,000 compounds, 1.3% hits; LLC-PK1 hDAT cells, [14C]-dopamine uptake with cocaine IC80; actives deviate in either direction; Q01959;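 active = Z score or B-score, a plate-position-corrected score, falls beyond the plate's 99.7% confidence bounds, in either direction; inactive = both scores lie inside the 99.7% bounds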
# CYP2C9 inhib = inhibitors of human CYP2C9 | CYP2C9 Supersomes, luciferin-H conversion, luminescence | inhibition, % at 5 µM | 96,000 compounds, 20% hits | AID 777;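 active = blocking of liver enzyme CYP2C9 beyond about 50% at 5 µM, limit read from the data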
# CYP2C19 inh = human CYP2C19 inhibition; P33261; CYP2C19 Supersomes, luciferin-H EGE luminescence, 30 min; inhibition, % at 5 µM; 96,000 compounds, 21% hits; AID 778;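 active = CYP2C19 inhibition above a set limit at 5 µM in the primary screen, cut at about 50% in these data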
# D1 allo mod = allosteric modulators of human D1 dopamine receptor; HEK293 D1, CRE-luciferase, dopamine EC30 potentiation; actives deviate in either direction; B-score at 10 µM; 58,000 compounds, 5.9% hits; AID 641;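 active = luminescence count or its row- and column-corrected plate score outside the 99.7% band of the plate's sample wells, on either side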
# Target sequence (P21728 whole entry, looked up): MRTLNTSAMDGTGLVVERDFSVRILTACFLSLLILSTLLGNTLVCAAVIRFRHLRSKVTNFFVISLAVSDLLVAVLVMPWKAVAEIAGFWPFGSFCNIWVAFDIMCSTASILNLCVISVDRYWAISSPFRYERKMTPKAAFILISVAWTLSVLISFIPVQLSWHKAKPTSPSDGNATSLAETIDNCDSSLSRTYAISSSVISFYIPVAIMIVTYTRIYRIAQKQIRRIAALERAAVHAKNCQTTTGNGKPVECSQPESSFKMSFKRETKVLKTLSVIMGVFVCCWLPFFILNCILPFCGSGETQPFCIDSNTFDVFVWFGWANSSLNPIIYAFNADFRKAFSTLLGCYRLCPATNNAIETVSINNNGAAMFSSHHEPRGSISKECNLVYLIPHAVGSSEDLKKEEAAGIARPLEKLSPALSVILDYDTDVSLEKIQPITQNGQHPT
# CYP2C19 activ = activators of human cytochrome P450 2C19; recombinant CYP2C19, luciferin-H EGE luminescence; active compounds read high; 0 = fully inhibited enzyme, 1 = untreated enzyme; activation factor at 5 µM; 96,000 tested, under 10 active; AID 1025;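 active = activation factor of at least 2 at 5 µM in the primary screen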
# CYP2C9 act = activators of human CYP2C9; P11712; recombinant CYP2C9, luciferin-H conversion, luminescence; active compounds read high; factor 1 = untreated enzyme, 0 = blocked; activation factor at 5 µM; 96,000 compounds, 1.4% hits;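 active = activation factor of 2 or more for CYP2C9 at a 5 µM dose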
# D1 PAM confirm = confirmation of human D1 dopamine receptor allosteric modulators | luminescence at 10 µM | HEK293 D1 CRE-luciferase, dopamine EC30 potentiation; active compounds read high | shares compounds with D1 allo mod | AID 642 | 2,200 compounds, 88% hits;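 active = luminescence in either of two replicates above the same-plate mean plus 3 SD of the low-dose dopamine control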
# D1 no dopamine = secondary test of D1 modulators: activity without dopamine; 1,900 compounds, 0.8% hits; HEK293 D1 CRE-luciferase, luminescence, no dopamine; active compounds read high; shares compounds with D1 allo mod; luminescence at 10 µM; in the data active = luminescence above about 3900
# Isoprot counter = alters isoproterenol CRE-luciferase response in HEK293 cells. shares compounds with D1 allo mod. HEK293 D1 CRE-luciferase, isoproterenol EC30 counter-screen. calls only at 10 µM. 2,200 compounds, 63% hits;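 active = luminescence in either replicate above plate mean of wells with a partly effective reference agonist dose plus 3 SD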;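 note: isoproterenol raises cAMP through native beta-adrenoceptor Gs so signal bypasses D1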
# Numbers stand for hits; – = inactive; · = not tested or not shown; + = active, no number. Shown are actives, neighbours in structure and some others; about 28% of the full set was active somewhere.
SMILES,hDAT+cocaine,CYP2C9 inhib,CYP2C19 inh,D1 allo mod,CYP2C19 activ,CYP2C9 act,D1 PAM confirm,D1 no dopamine,Isoprot counter
CCOC(=O)CSc1nc2ccc(N3CCOCC3)cc2c(=O)n1Cc1ccc2c(c1)OCO2,·,75,81,7,–,–,9824,–,+
COc1ccc(CCn2c(N)cc(=O)[nH]c2=S)cc1OC,–,–,–,11,–,–,16604,–,+
Cc1cc(C)cc(Nc2ncc3c(n2)CC(c2ccco2)CC3=O)c1 (stereo unspecified),–,57.8,–,4.75,–,–,7924,–,+
c1cc2c(cc1C1CCCN1)OCCCO2 (stereo unspecified),–,–,–,·,–,–,·,·,·
CC(CC(C)C(=O)Nc1ccccc1C(C)(C)C)C(=O)O (stereo unspecified),–,·,·,·,·,·,·,·,·
O=C(O)C[C@H](O)C[C@H](O)/C=C/c1c(C2CC2)nc2ccccc2c1-c1ccc(F)cc1,–,·,·,·,·,·,·,·,·
CCOc1ccc(/C(O)=C2\C(=O)C(=O)N(CCOCCO)C2c2ccccc2OC)cc1 (stereo unspecified),–,–,–,·,–,–,·,·,·
CC1(OC(=O)CCc2ccccc2)C(=O)C=C2C=C(c3ccc(C#N)cc3)N(CCc3c[nH]c4ccccc34)C=C2C1=O (stereo unspecified),–,·,·,·,·,·,·,·,·
CCOC(=O)c1cc2c(=O)n3ccccc3nc2n(CC(C)C)c1=NC(=O)c1ccco1,–,–,–,8.31,–,–,18960,–,+
C=C(C)Cn1c(SCC#N)nc2ccccc2c1=O,-2.87,–,–,15.5,–,–,15044,–,+
NC(=O)NC(=O)CSc1cccc(C(F)(F)F)c1,–,·,·,–,·,·,·,·,·
COc1ccc(Nc2oc(-c3cccs3)nc2C#N)cc1,–,–,–,8.1,–,–,16196,–,+
NC(=O)C1CCN(C(=O)CN2CCN(c3cccc(C(F)(F)F)c3)CC2)CC1,–,–,–,–,–,–,·,·,·
Cc1ccc(N(Cc2ccco2)C(=O)c2cccc(S(=O)(=O)N(C)C)c2)cc1,–,–,–,3,–,–,11896,–,+
CCn1c(=O)cc(C(=O)OC)sc1=Nc1ccc(F)c(F)c1,–,75,98,11,–,–,23240,–,+
C=CCSc1nc(N)c(C#N)c(-c2ccc(C)cc2)c1C#N,–,63.4,–,3.15,–,–,–,–,–
CC1CCN(Cc2nc3c(c(=O)n(C)c(=O)n3C)n2CCN2CCOCC2)CC1,·,·,·,–,·,·,·,·,·
COc1ccc(-c2nc(CN3CCC(C(=O)N4CCc5ccccc54)CC3)c(C)o2)cc1OC,–,–,–,2.79,–,–,6820,–,+
CCOC(=O)c1c(C)nc2sccn12,–,–,–,2.61,–,–,12992,–,–
COc1ccc(-c2cn3ccccc3n2)cc1OC,–,–,–,12,–,–,12712,·,+
O=C1CC(NC23CC4CC(CC(C4)C2)C3)C(=O)N1c1ccc2c(c1)OCO2 (stereo unspecified),–,–,–,–,–,–,·,·,·
OCCN1CCOCCN(CCO)CCN(CCO)CC1,–,–,–,–,–,–,·,·,·
CCCc1cc(C(N)=O)c(NC(=O)c2ccco2)s1,–,–,–,5.03,–,–,10424,–,+
O=C(CSc1nc(-c2ccccc2)cc(C(F)(F)F)n1)NCc1ccco1,–,–,–,·,–,–,·,·,·
CCOC(=O)c1sc2nc(N3CCCC3)c3c(c2c1N)CC(C)(C)OC3,–,–,–,12.7,–,–,21232,–,+
SMILES,hDAT+cocaine,CYP2C9 inhib,CYP2C19 inh,D1 allo mod,CYP2C19 activ,CYP2C9 act,D1 PAM confirm,D1 no dopamine,Isoprot counter
COc1cc(C2c3sc(=O)[nH]c3SC3C4CCC(C4)C23)ccc1O (stereo unspecified),–,53,51,8.5,–,–,18840,–,+
CN(Cc1ccccc1)c1nc2c(c(=O)[nH]c(=O)n2C)n1CCOc1ccccc1,–,53.9,–,6.8,–,–,12188,–,+
COc1ccc(C2c3sc(=O)[nH]c3SC3C4CCC(C4)C23)cc1 (stereo unspecified),–,–,56,16,–,–,27840,–,+
Nc1nnc(-c2ccccc2)c(-c2ccccc2)n1,–,–,–,20,–,–,20640,–,+
Brc1ccc(-c2nn3c(-c4ccco4)nnc3s2)o1,–,–,–,4.1,–,–,10612,–,+
c1ccc(-c2n[nH]nc2-c2ccccc2)cc1,–,–,–,17,–,–,18456,·,+
O=c1[nH]c2c(s1)C(c1ccccc1)C1C3CCC(C3)C1S2 (stereo unspecified),–,–,–,17,–,–,21364,·,+
C[C@@]12CC(=O)NC1N(C(=O)c1ccccc1)C(c1ccccc1OC(=O)c1ccccc1)C2 (stereo partly specified),–,–,–,·,–,–,·,·,·
O=C1c2ccccc2S(=O)(=O)c2cc(C(=O)N3CCN(C(=O)c4ccccc4)CC3)ccc21,–,·,·,·,·,·,·,·,·
Cn1c(=O)c2[nH]c(N3CCOCC3)nc2n(-c2ccccc2)c1=O,–,–,–,–,–,–,·,·,·
CCOc1ccccc1C(=O)N1CCN(c2cccc(Cl)c2)CC1,–,70,67,5.6,–,–,10528,–,+
COc1ccc(CNc2ccc(S(N)(=O)=O)cc2)c(OC)c1OC,–,–,–,5.3,–,–,7284,–,+
Cc1cc(C)c2nc(SC(C)C#N)cc(C)c2c1 (stereo unspecified),–,–,–,·,–,–,·,·,·
CCCn1nnc(NC(=O)c2cccc(Cl)c2)n1,–,·,·,·,·,·,·,·,·
Cc1nc(CN2CCN(C(=O)c3ccc(C(C)(C)C)cc3)CC2)cs1,–,–,–,·,–,–,·,·,·
Cc1c(C(=O)O)oc2ccc(S(=O)(=O)NCc3ccc4c(c3)OCO4)cc12,·,–,–,–,–,–,·,·,·
COc1ccc(NC(=O)C2CCCN2c2ccc(OC)c(OC)c2)cc1OC (stereo unspecified),–,–,–,6.04,–,–,15612,–,+
C=CCNC(=O)/C(=C\C=C\c1ccccc1)NC(=O)c1ccc(OCCCC)cc1,–,–,–,·,–,–,·,·,·
FC(F)(F)c1nnc2ccc(N3CCCCCC3)nn12,–,–,–,3.5,–,–,8220,–,+
COc1ccccc1NC(=S)NNC(=O)c1ccc(Cl)cc1Cl,–,·,·,·,·,·,·,·,·
C=CCSc1nnc2n(-c3ccccc3OC)c(=O)c3c4c(sc3n12)CCC4,–,–,–,5.7,–,–,11688,–,–
Cc1cnc(N)c2c(=O)oc3ccccc3c12,–,–,–,9.84,–,2,17776,·,+
O=c1oc2ccccc2c(NC(c2ccccc2)c2ccccc2)c1[N+](=O)[O-],–,·,·,·,·,·,·,·,·
